High-throughput results from PubChem.
Pf growth 48h: inhibits P. falciparum growth in the first generation, 48 h; P. falciparum luciferase growth in erythrocytes, 48 h; Potency, µM (highest dose often 28.7 µM), hits mostly inhibitors; 310,000 tested, 5.9% active
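Luciferase-expressing parasites in RBCs, 2% Hct / 0.1% parasitemia final; RPMI 1640 + 0.5% Albumax; 37 C, 5% CO2, one generation; luminescence read-out, lower signal = inhibition.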
Sm TGR block: blocks Schistosoma mansoni thioredoxin glutathione reductase. 360,000 tested, 3% active. AID 485364. purified TGR, DTNB reduction, TNB absorbance 405 nm. Potency, µM (doses to about 114 µM), actives largely listed as inhibitors; also: nearly all actives have a fitted effect of over 60% in size
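TGR 20 nM + NADPH 100 uM (dispensed conc.), cpd preinc 15 min RT; start with NADPH (500 uM addition) then DTNB (15 mM addition). Kinetic TNB absorbance, 405 nm filter. Four-parameter Hill fit across titration.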
SARS PLpro yeast: blocks SARS-CoV papain-like protease in a yeast assay. S. cerevisiae expressing SARS-CoV PLpro, growth rescue. Potency, µM (series often up to 32.9 µM), usual class: activators. 330,000 tested, 0.19% active. AID 485353; calls by dose curve; also: nearly all actives have a fitted effect of over 55% in size
HCV inhibitor: HCV inhibition | Huh7.5.1 HCVcc-Cre infection, luciferase reporter, 44 h | Potency, µM (series often up to 41.8 µM), most hits filed as inhibitors | 340,000 tested, 3.4% active
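Reporter virus HCVcc-Cre (~0.5 moi) infects cells exposed to compound; seeding density 1,000 cells/well with 4 h settling beforehand. Luminescence, 15 sec read, taken 44 h post-infection following a 15 min RT substrate incubation.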
Pf growth 96h: P. falciparum growth inhibition at 96 hour, primary screen for plastid delayed-death inhibitors | 320,000 tested, 6.9% active | Potency, µM (series often up to 28.7 µM), most hits filed as inhibitors | AID 504834 | P. falciparum luciferase reporter growth, 96 h
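Two parasite generations (96 h, 37 C, 5% CO2) of compound exposure in infected erythrocytes (0.05% parasitemia, 2% hematocrit). Luciferase-reporter P. falciparum; decreased luminescence indicates inhibited growth, aimed at apicoplast-acting delayed death.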
HCMV inh: blocks human cytomegalovirus replication; AID 1259415; 410,000 tested, 4.5% active; HFF cells, HCMV-luciferase reporter, 72 h; hits give low values; activity change, negative = inhibition, % at 57.5 µM; in the data active = activity change below about -60%; inconclusive = no clear call, values can overlap the other calls; inactive = above about -39%
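Two-dose cell screen: HFF monolayers treated with compounds and infected with luciferase-expressing HCMV at 1 PFU/cell, 72 h at 37C, then lysed for luciferase measurement.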
Hits are given with their value; i = inactive; ? = inconclusive; nt = no result shown; + = active, no number; ! = a repeat was not active; [ ] = remark or other dose. Hits are enriched below; roughly 15% of the tested compounds scored in any of these assays. Unless noted, calls follow the shape of the dose curve; as a rule, active = well fitted curve in the direction sought with a large enough effect; inconclusive = small, poorly fitted or top-dose-only effect, or another doubt; inactive = no such curve, though single readings can be large; an effect the other way counts as inactive or inconclusive.

SMILES	Pf growth 48h	Sm TGR block	SARS PLpro yeast	HCV inhibitor	Pf growth 96h	HCMV inh
CCn1c(SCC(=O)Nc2nccs2)nnc1-c1ccc(S(=O)(=O)N2CCCCCC2)cc1	nt	i	i	?	i	i
CC1=NN(c2cccc(C(=O)O)c2)C(=O)/C1=C\C=C/c1ccccc1	?	11.2µM	i	?	i	i
O=C(c1ccccc1F)N1CCCc2ccccc21	i	i	i	i	?	i
COc1cccc(-n2c(SCC(=O)NC3CC3)nc3ccccc3c2=O)c1	nt	nt	nt	nt	nt	i
Cc1ccnc(NC(=O)c2ccccc2NC(=O)c2ccc(Cl)cc2Cl)c1	?	i	i	10µM	i	i
CCN(CC)S(=O)(=O)c1ccc(N2CCCC2)c(NC(=O)c2ccc(N3CCCC3=O)cc2)c1	13µM	i	i	?	12µM	i
CCCCNC(=S)N/N=C/C1=CCC2CC1C2(C)C (stereo not given)	9.28µM	i	i	?	11.7µM	i
NNC(=O)Cn1c(COc2ccc(Cl)cc2)nc2ccccc21	i	i	i	11µM	?	i
CCOC(=O)C1=C(c2ccccc2)N=c2s/c(=C\c3ccco3)c(=O)n2C1c1cccs1 (stereo not given)	i	?	i	i	i	i
O=c1cc(CN2CCN(S(=O)(=O)c3ccccc3)CC2)nc2sccn12	i	i	i	i	?	i
COc1ccc(C(c2c(O)nc[nH]c2=O)c2c(O)nc[nH]c2=O)cc1	i	?	i	i	i	i
CCC(=O)N1CCc2cc(Br)cc(S(=O)(=O)N3CCCC(C(=O)NC(C)(C)C)C3)c21 (stereo not given)	1.2µM	i	i	i	?	i
CCOC(=O)N1CCN(S(=O)(=O)c2c(C)nc3scc(C)n3c2=O)CC1	?	i	i	?	i	i
CCc1ccccc1-n1c(N)c(C(=O)OC)c2nc3ccccc3nc21	nt	i	nt	nt	nt	i
CCOC(=O)C1CCCN(S(=O)(=O)c2cc(Br)cc3c2N(C(C)=O)CC3)C1 (stereo not given)	3.7µM	i	i	?	?	?
COc1cc(OC)c2c(-c3cccc(-c4ccc(OC)c(F)c4)c3)cc(=O)oc2c1	nt	nt	i	?	nt	-68
CCOC(=O)c1sc(NC(=O)c2c(C)nn(Cc3ccccc3)c2C)cc1C	9.28µM	i	i	17.8µM	i	i
c1ccc(Cn2c(Sc3nnnn3-c3ccccc3)nnc2-c2ccccc2)cc1	1.9µM	i	i	i	?	i
Cc1ccc(-n2ncc3c2CCCC3NC(=O)CCCN2CCCC2=O)cc1C (stereo not given)	?	i	i	i	4.65µM	i
NS(=O)(=O)c1ccc(CCNC(=O)c2cnccn2)cc1	i	i	i	i	i	i
CCC(=O)Nc1ccccc1-c1nc2ccccc2n(CC(=O)c2ccc(C)c(C)c2)c1=O	nt	i	nt	nt	nt	i
C/C(=N\NC(=O)CCCC(=O)O)c1c(-c2ccccc2)c2cc(Cl)ccc2[nH]c1=O	i	i	i	i	i	?
O=C(Cc1ccc(N2CCNC2=O)cc1)N1CCCC(Nc2cccc(F)c2)C1 (stereo not given)	?	i	i	i	i	i
Cc1ccnc(SC2CC(=O)N(c3ccc([N+](=O)[O-])cc3)C2=O)n1 (stereo not given)	i	22µM	i	i	i	i
O=C(CCCCCNC(=O)c1ccccc1)N/N=C/c1ccc(F)cc1	13.1µM	i	i	i	?	i
SMILES	Pf growth 48h	Sm TGR block	SARS PLpro yeast	HCV inhibitor	Pf growth 96h	HCMV inh
Cc1cccc(C(=O)NCC(=O)OCC(=O)c2ccc(Cl)s2)c1	i	i	i	i	i	i
Cc1cc(C(=O)COc2ccccc2Cl)c(C)n1-c1ccc2c(c1)OCO2	?	i	i	i	8.3µM	i
COc1c(C=O)c2c(c(OC)c1OC)-c1ccc(OC)c(=O)cc1C(NC(C)=O)CC2 (stereo not given)	nt	nt	nt	i	nt	-67.8
CCOC(=O)c1sc(NC(=O)c2ccc(S(=O)(=O)N(C)C)cc2)cc1C	nt	i	i	11.2µM	5.22µM	-87.0
Cn1c(=O)c2c(nc(CN3CCN(Cc4ccccc4)CC3)n2CCN2CCOCC2)n(C)c1=O	i	39.8µM	i	i	nt	i
NS(=O)(=O)c1ccc(N=Nc2c(O)c(C(=O)O)cc3ccccc23)cc1	?	?	i	?	10µM	?
Cc1nnc(SCc2nc3ccccc3c(=O)n2-c2ccccc2Cl)n1N	i	56µM	i	i	i	i
CCc1ccc(-c2cc(C)no2)cc1S(=O)(=O)N1CCN(c2ccc(C(C)=O)cc2)CC1	?	i	i	6.31µM	i	?
Cc1ccc2c(c1)C(c1ccccc1)N(C(=O)c1ccc(Br)cc1)CC(=O)N2 (stereo not given)	i[0.00184 µM]	i	i	?	i	i
CCOC(=O)C1=C(CCl)NC(=O)NC1c1ccc2c(c1)OCO2 (stereo not given)	?	8.91µM	i	?	i	i
S=C(NCC1(c2ccccc2)CCCC1)Nc1ccccc1	i[0.00184 µM]	i	i	10µM	?	-96.8
O=C(O)Cn1c(COc2ccc(Cl)cc2)nc2ccccc21	i	i	i	i	i	i
O[C@@H]([C@H](O)[C@H](O)CBr)[C@H](O)CBr	i	nt	nt	i	i	i
CCOC(=O)C1=C(C)N=c2s/c(=C/c3cccc([N+](=O)[O-])c3O)c(=O)n2C1c1ccc(OC)cc1OC (stereo not given)	?	56µM	i	i	4.7µM	i
O=C(N/N=C/c1ccc(OCc2ccccc2)cc1)c1ccncc1	i	i	i	i	?	i
CCN1CCn2c3c(c4cccc(C)c42)CCCC31 (stereo not given)	?	i	i	i	i	i
Oc1ccc(C[C@@H]2CNCCN2CC2CCCCC2)cc1	?	i	i	i	?	?
CCOC(=O)/C=C(C)/C=C/CC(C)CCCC(C)C (stereo not given)	i	nt	nt	nt	i	nt
O=C1CSC(c2cccnc2)N1Cc1ccc(Cl)cc1Cl (stereo not given)	?	i	i	i	9.3µM	i
COc1ccc(NC(=O)C(Cc2ccccc2)NS(=O)(=O)c2ccc3c(c2)CCN3C(C)=O)cc1 (stereo not given)	nt	i	nt	nt	nt	i
Cc1cc(C)n2c(=O)[nH]nc2c1	nt	nt	nt	i	nt	i
O=C(Nc1ccc(F)c(Cl)c1)C1CC(=O)n2c(nc3ccccc32)N1 (stereo not given)	4.7µM	nt	i	i	i	i
CCOC(=O)c1c(C)nc2sccn12	i	i	i	i	i	i
O=C(Nc1ccccc1F)C(=Cc1sc(N2CCOCC2)nc1-c1ccccc1)C(=O)Nc1ccccc1F	?	i	i	i	?	-69.9
Cc1cccc(C)c1-n1nnnc1C(c1cccc2ccccc12)N1CCC(n2c(=O)[nH]c3ccccc32)CC1 (stereo not given)	nt	nt	nt	nt	nt	i
CCC(C(=O)Nc1ccc2c(c1)OCCO2)n1c(=O)[nH]c2ccccc2c1=O (stereo not given)	i	i	i	i	i	-73.2
CN(Cc1nc2ccccc2c(=O)[nH]1)CC(O)COCc1ccco1 (stereo not given)	i	i	i	i	6.57µM	i
N#Cc1ccc(/C=N/NC(=S)Nc2ccc(S(=O)(=O)N3CCOCC3)cc2)cc1	?	i	i	i	?	i
